Screens from PubChem BioAssay.
Compounds with a hit are over-represented: about 6.2% of the library has one in this group of screens.
AHR act – activators of human aryl hydrocarbon receptor; P35869; AHR-responsive luciferase reporter cells, luminescence; activation, % at 5 µM; 320,000 compounds, 2.5% hits; AID 2796; in the data active = activation above about 47%;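 also: 0% = vehicle wells and 100% = reference agonist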
GRIN3A LBD mod – modulators (binders) of human NR3A ligand-binding domain. NR3A LBD differential scanning fluorimetry, Tm shift; 0% = protein alone, 100% = glycine-bound protein. Tm shift relative to glycine control, % at 25 µM. 340,000 compounds, 2.5% hits. AID 1259313;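 active = melting temperature shift of at least 10% of the positive control shift, at one fixed dose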
AI-2 QS mod – Vibrio harveyi AI-2 quorum sensing modulation; 300,000 compounds, 0.4% hits; Vibrio harveyi JMH597 AI-2 luminescence/OD600 ratio, 9 h; active compounds read low; strain lacks LuxN and CqsS sensors; 0 = neutral-control median; activity change, % at 7.5 µM; in the data active = activity change below about -75%, passing the limit was not always enough;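 also: luminescence divided by OD600 gain over 9 h not by final OD600 alone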
NTR1 agonist – NTR1 (human) agonism. P30989. NTR1-U2OS beta-arrestin-GFP spot imaging, agonist mode. activation, % at 20 µM. 330,000 compounds, 0.17% hits. AID 493036;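 active = activation at or above 40% of the spot to cytoplasm intensity ratio, with at least 20 cells analyzed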;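 also: 0% = DMSO without peptide and 100% = 100 nM NTR1 peptide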
Target sequence (P30989 whole entry, looked up): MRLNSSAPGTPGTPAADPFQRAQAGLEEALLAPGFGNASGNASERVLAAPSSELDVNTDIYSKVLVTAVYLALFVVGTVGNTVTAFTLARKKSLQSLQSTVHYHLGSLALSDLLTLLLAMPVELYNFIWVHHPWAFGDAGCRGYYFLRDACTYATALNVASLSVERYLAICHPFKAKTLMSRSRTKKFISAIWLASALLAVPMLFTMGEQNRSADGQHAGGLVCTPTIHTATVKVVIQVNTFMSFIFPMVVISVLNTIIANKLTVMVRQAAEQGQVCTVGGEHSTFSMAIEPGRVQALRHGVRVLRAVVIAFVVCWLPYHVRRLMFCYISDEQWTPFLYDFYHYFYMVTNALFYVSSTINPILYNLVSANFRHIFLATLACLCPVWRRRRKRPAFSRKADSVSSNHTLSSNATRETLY
SUMO Mot1 rescue – SUMOylation pathway inhibition by Mot1-301 growth rescue; S. cerevisiae Mot1-301 growth rescue, ATP luminescence, 38.5C; percent above DMSO median, 100 means doubled; growth rescue, % at 18.8 µM; 320,000 compounds, 1% hits; AID 2716;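 active = every valid replicate shows activation above 250% relative to neutral control wells; inactive = the rest, any valid replicate at or below 250%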;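 also: OY570 slx delta 5 strain wells were the positive control but not used for scaling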
Cardio protect – protects H9c2 cardiomyocytes from peroxide injury | protection from H2O2 cell death, % at 20 µM | 360,000 compounds, 0.63% hits | AID 588492 | H2O2 injury protection, ATPLite, 2 h;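 active = compounds giving at least 50% protection of heart cells from peroxide-induced death in the single-dose screen, raw or plate-pattern-corrected value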;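 also: 0% = DMSO wells with peroxide and 100% = DMSO wells without peroxide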
Numbers without * were called inactive.

What do the screens show for `Cc1ccc(NC(=O)C2=C(O)CCn3c2nc2ccccc23)cc1`?
AHR act: 57*; GRIN3A LBD mod: -5; AI-2 QS mod: -2; NTR1 agonist: 6; SUMO Mot1 rescue: 55; Cardio protect: 28

How did Fc1ccc(/C=C2\CCCC3=C2Nc2ncnn2C3c2ccc(F)cc2)cc1 (stereo not given) do in these assays?
AHR act: -2; GRIN3A LBD mod: -1; AI-2 QS mod: 24; NTR1 agonist: 46*; SUMO Mot1 rescue: 6; Cardio protect: -7

How did COc1cccc(NC(=O)Nc2nc(SC(C)(C)C)ns2)c1 do in these assays?
AHR act: 21; GRIN3A LBD mod: 40*; AI-2 QS mod: 48; NTR1 agonist: 33; SUMO Mot1 rescue: -5; Cardio protect: -13

How did CC(=O)c1sc(Nc2ccccn2)nc1C do in these assays?
AHR act: 61*; GRIN3A LBD mod: -3; AI-2 QS mod: 7; NTR1 agonist: 0; SUMO Mot1 rescue: -5; Cardio protect: 14

How did O=C(NNC(=O)c1cc2ccccc2oc1=O)c1ccccc1[N+](=O)[O-] do in these assays?
AHR act: -9; GRIN3A LBD mod: -1; AI-2 QS mod: 18; NTR1 agonist: 0; SUMO Mot1 rescue: -10; Cardio protect: -2

What do the screens show for `O=C1CCC(=O)N1c1nc2n(n1)C(c1ccccc1)C=C(c1ccc(Br)cc1)N2` (stereo not given)?
AHR act: 0; GRIN3A LBD mod: 0; AI-2 QS mod: 25; NTR1 agonist: 2; SUMO Mot1 rescue: 78; Cardio protect: 6

How did COc1ccc(NC(=O)Cn2nnc(-c3ccccc3NC(=O)c3cccs3)n2)cc1 do in these assays?
AHR act: -1; GRIN3A LBD mod: 10*; AI-2 QS mod: 25; NTR1 agonist: 17; SUMO Mot1 rescue: -9; Cardio protect: -7

What do the screens show for `Cc1cc(/C=C2\C(=N)N3C(SCc4ccccc4)=NSC3=NC2=O)c(C)n1Cc1ccccc1`?
AHR act: 1; GRIN3A LBD mod: 14*; AI-2 QS mod: 30; NTR1 agonist: 2; SUMO Mot1 rescue: 2; Cardio protect: -10

How did COc1ccc(N=Cc2oc3ccc4ccccc4c3c2O)cc1 do in these assays?
AHR act: 58*; GRIN3A LBD mod: 15*; AI-2 QS mod: -1; NTR1 agonist: -1; SUMO Mot1 rescue: 181; Cardio protect: -8

How did Cc1nc2ccc(S(=O)(=O)Nc3cccc(-c4nc5cccnc5s4)c3)cc2s1 do in these assays?
AHR act: 14; GRIN3A LBD mod: -12; AI-2 QS mod: 24; NTR1 agonist: 2; SUMO Mot1 rescue: 4; Cardio protect: -12

Results for C=CCNc1nc(NCc2ccccc2)c(C#N)c2c1CN(C)CC2 ?
AHR act: 54*; GRIN3A LBD mod: 6; AI-2 QS mod: 6; NTR1 agonist: 2; SUMO Mot1 rescue: 1; Cardio protect: 6

How did Cc1cccc(N(C(=O)c2ccco2)C(C(=O)NC2CCCC2)c2ccco2)c1C (stereo not given) do in these assays?
GRIN3A LBD mod: 0; AI-2 QS mod: 1; NTR1 agonist: -1; Cardio protect: 6

Results for Cc1ccc(NC(=S)Nc2ccc(Cl)c(Cl)c2)c(OC(F)F)c1 ?
AHR act: 7; GRIN3A LBD mod: 15*; AI-2 QS mod: 21; NTR1 agonist: 2; SUMO Mot1 rescue: -16; Cardio protect: -27

How did O=C(CCCNC(=O)c1ccc(Cl)cc1)NCc1ccccc1F do in these assays?
AHR act: -1; GRIN3A LBD mod: 2; AI-2 QS mod: 7; NTR1 agonist: 1; SUMO Mot1 rescue: 19; Cardio protect: 10

What do the screens show for `C=C(C(=O)Oc1c(C(C)(C)C)cccc1C(C)(C)C)c1ccccc1`?
AHR act: 1; GRIN3A LBD mod: -1; NTR1 agonist: -2; SUMO Mot1 rescue: -2; Cardio protect: -8

How did C=CCNc1nc(C(=O)OCC(=O)N(Cc2ccccc2)C(C)C)cs1 do in these assays?
AHR act: 0; GRIN3A LBD mod: 1; NTR1 agonist: 0; SUMO Mot1 rescue: 5; Cardio protect: 4

Results for COc1ccc(-c2noc(=O)n2Cc2ccccc2Cl)cc1 ?
AHR act: 1; GRIN3A LBD mod: -2; AI-2 QS mod: 14; NTR1 agonist: 0; SUMO Mot1 rescue: 2; Cardio protect: -4

Results for COc1ccc(-c2cc(O)cc(O)c2)cc1 ?
AHR act: 9; GRIN3A LBD mod: 11*; AI-2 QS mod: 18; NTR1 agonist: -2; SUMO Mot1 rescue: -5; Cardio protect: -7

What do the screens show for `CC(C)Cn1c(N)c(C(=O)COC(=O)c2c(O)c(Cl)cc(Cl)c2Cl)c(=O)n(C)c1=O`?
AHR act: -1; GRIN3A LBD mod: 11*; NTR1 agonist: -2; SUMO Mot1 rescue: -3; Cardio protect: -16

What do the screens show for `O=C(COC(=O)c1cc(S(=O)(=O)N2CCCC2)ccc1O)Nc1ccc(SC(F)F)cc1`?
AHR act: 2; GRIN3A LBD mod: 13*; NTR1 agonist: 2; Cardio protect: -21

How did CC(OC(=O)c1ccc(S(C)(=O)=O)c([N+](=O)[O-])c1)C(=O)NC1C2CC3CC(C2)CC1C3 (stereo not given) do in these assays?
Cardio protect: -44

Results for CC(=O)Nc1ccc(NC(=S)NC(=O)/C=C/c2ccc(Cl)cc2)cc1 ?
AHR act: -2; GRIN3A LBD mod: -5; AI-2 QS mod: 20; NTR1 agonist: -1; SUMO Mot1 rescue: -24; Cardio protect: 2

Results for Cn1c(N)c(C(=O)CSc2nnc(C3CC3)n2N)c(=O)n(C)c1=O ?
AHR act: -2; GRIN3A LBD mod: 0; NTR1 agonist: 0; SUMO Mot1 rescue: -10; Cardio protect: 7

What do the screens show for `Fc1cccc(Cl)c1/C=C/c1cnc2ccccc2n1`?
AHR act: 66*; GRIN3A LBD mod: 2; AI-2 QS mod: 0; NTR1 agonist: 0; SUMO Mot1 rescue: -6; Cardio protect: -9

Results for CC(OC(=O)c1cccnc1SCc1cc(=O)n2ccccc2n1)c1ccccn1 (stereo not given) ?
AHR act: 73*; GRIN3A LBD mod: 0; AI-2 QS mod: 18; NTR1 agonist: 0; SUMO Mot1 rescue: -9; Cardio protect: 30

Results for Cc1ccc(NC(=O)c2ccc(-n3cccn3)c([N+](=O)[O-])c2)cc1C ?
AHR act: 5; GRIN3A LBD mod: 13*; AI-2 QS mod: 29; NTR1 agonist: -2; SUMO Mot1 rescue: 171; Cardio protect: -2

What do the screens show for `COc1ccc(C)cc1NC(=O)Nc1cnccn1`?
AHR act: 57*; GRIN3A LBD mod: -1; AI-2 QS mod: 20; NTR1 agonist: 0; SUMO Mot1 rescue: -5; Cardio protect: 6

What do the screens show for `Cc1cccc(NC(=S)N=Nc2c(O)n(CN3CCOCC3)c3ccccc23)c1C`?
AHR act: 55*; GRIN3A LBD mod: 0; AI-2 QS mod: 34; NTR1 agonist: 4; SUMO Mot1 rescue: 39; Cardio protect: 4
